# Laboratory results as given in PubChem BioAssay.
# Unmarked numbers belong to inactive results. For some of these results: Measured potencies and affinities stand elsewhere. Active and inactive are the calls of the source. Unless noted, how the calls were made is not given here.
# Tests used:
# [1] = antimalarial activity against Dd2 strain (AID 2302;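 active means growth inhibition above 50% at the single 2 µM test dose, taken to imply half-maximal potency below 2 µM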;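 further: 0% = DMSO untreated growth and 100% = chloroquine plus artemisinin killed control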); details: P. falciparum Dd2 in RBCs, LDH growth readout, 72 h; at 2 µM; stronger effect = higher value
# [2] = HepG2 cytotoxicity, primary screen, cytotoxicity control for P. falciparum antimalarial project, cell-based, ATP luminescence (AID 2303;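 active means inhibition above 50%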;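 further: 0% = DMSO wells and 100% = digitonin-killed cells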); details: HepG2 viability, 24-48 h, at 10 µM, stronger effect = higher value
# [3] = target: L-lactate dehydrogenase (Plasmodium falciparum (isolate CDC / Honduras)) (UniProt Q27743); experiment: PfLDH activity inhibition – cell lysate, 3D7 strain, counter-screen for P. falciparum growth inhibition project (AID 2304);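 further: 0% = vehicle and 100% = reference inhibitor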; details: P. falciparum 3D7 crude extract, LDH APAD/NBT absorbance; at 2 µM; stronger effect = higher value
# [4] = inhibition of 3D7 malaria parasite growth – strain 3D7 (AID 2306);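 further: 0% = DMSO wells and 100% = chloroquine plus artemisinin control wells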; details: P. falciparum 3D7 erythrocytic growth, LDH absorbance, 72 h; at 2 µM; stronger effect = higher value
# [5] = target: Calcium-dependent protein kinase 1 (Plasmodium falciparum (isolate 3D7)) (UniProt P62344); experiment: PfCDPK1 kinase inhibitors, biochemical, TCAMS library (AID 1159585; cut-off not given, nearly all actives have IC50 up to about 0.98 µM;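 further: inhibitors leave more ATP so luminescence rises with inhibition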); details: recombinant PfCDPK1, Kinase-Glo ATP depletion luminescence
# [6] = target: Plasmodium falciparum protein kinase 6 (PK6, PF3D7_1337100) (UniProt Q8IDW1); experiment: PfPK6 kinase inhibitors, biochemical, TCAMS library (AID 1159586); details: recombinant PfPK6, Kinase-Glo ATP depletion luminescence
# [7] = target: Protein kinase 7 (PK7), Plasmodium falciparum 3D7 (PF3D7_0213400) (UniProt Q7YTF7); experiment: inhibition of Plasmodium PK7 catalytic activity – biochemical, TCAMS antimalarial set, Kinase-Glo luminescence (AID 1159587); details: recombinant PfPK7, Kinase-Glo ATP depletion luminescence
# [8] = target: Calcium-dependent protein kinase 4 (Plasmodium falciparum (isolate 3D7)) (UniProt Q8IBS5); experiment: PfCDPK4 kinase inhibitors, biochemical, TCAMS library (AID 1159588; cut-off not given, nearly all actives have IC50 up to about 0.91 µM); details: recombinant PfCDPK4, Kinase-Glo ATP depletion luminescence
# Chain of Calcium-dependent protein kinase 4 (Plasmodium falciparum (isolate 3D7)) (Q8IBS5 whole entry, looked up): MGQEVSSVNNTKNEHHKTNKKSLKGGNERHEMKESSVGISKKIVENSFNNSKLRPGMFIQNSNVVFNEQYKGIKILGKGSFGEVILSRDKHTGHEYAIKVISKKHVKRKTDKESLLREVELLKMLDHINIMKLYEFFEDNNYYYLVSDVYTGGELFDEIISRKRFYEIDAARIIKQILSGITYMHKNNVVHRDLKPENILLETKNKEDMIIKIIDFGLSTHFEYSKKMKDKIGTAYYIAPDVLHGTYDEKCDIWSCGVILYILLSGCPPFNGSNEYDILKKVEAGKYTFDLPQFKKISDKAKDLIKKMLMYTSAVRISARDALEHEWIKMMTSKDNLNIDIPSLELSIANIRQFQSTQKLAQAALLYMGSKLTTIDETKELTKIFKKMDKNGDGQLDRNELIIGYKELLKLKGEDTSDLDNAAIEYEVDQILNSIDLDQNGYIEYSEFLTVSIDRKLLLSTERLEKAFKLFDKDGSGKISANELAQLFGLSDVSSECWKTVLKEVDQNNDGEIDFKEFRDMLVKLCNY
# Chain of L-lactate dehydrogenase (Plasmodium falciparum (isolate CDC / Honduras)) (Q27743 whole entry, looked up): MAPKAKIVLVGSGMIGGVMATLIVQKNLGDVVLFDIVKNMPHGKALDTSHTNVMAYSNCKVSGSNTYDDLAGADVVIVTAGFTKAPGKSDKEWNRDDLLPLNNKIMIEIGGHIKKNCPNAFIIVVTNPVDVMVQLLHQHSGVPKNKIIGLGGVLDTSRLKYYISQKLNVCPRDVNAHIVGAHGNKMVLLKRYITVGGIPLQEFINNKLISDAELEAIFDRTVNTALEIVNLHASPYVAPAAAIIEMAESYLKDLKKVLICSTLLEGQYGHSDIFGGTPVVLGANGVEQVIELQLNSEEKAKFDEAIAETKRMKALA
# Chain of Protein kinase 7 (PK7), Plasmodium falciparum 3D7 (PF3D7_0213400) (Q7YTF7 1-343): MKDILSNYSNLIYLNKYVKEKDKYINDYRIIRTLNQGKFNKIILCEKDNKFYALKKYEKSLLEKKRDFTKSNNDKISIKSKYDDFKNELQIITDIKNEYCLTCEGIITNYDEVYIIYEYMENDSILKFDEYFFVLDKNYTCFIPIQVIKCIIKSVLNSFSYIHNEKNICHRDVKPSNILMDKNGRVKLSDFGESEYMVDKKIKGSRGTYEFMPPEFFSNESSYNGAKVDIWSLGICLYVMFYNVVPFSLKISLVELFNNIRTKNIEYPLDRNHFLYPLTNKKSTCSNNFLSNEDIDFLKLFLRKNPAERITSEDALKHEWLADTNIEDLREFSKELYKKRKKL
# Chain of Plasmodium falciparum protein kinase 6 (PK6, PF3D7_1337100) (Q8IDW1 1-305): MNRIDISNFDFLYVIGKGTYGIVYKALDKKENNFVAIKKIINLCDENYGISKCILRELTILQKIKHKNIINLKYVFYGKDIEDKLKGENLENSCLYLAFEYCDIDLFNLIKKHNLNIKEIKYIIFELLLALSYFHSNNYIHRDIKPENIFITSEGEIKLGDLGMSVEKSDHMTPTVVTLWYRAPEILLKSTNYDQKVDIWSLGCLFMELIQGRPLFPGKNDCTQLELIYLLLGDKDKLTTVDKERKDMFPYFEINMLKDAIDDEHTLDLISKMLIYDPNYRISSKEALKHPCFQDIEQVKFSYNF
# Chain of Calcium-dependent protein kinase 1 (Plasmodium falciparum (isolate 3D7)) (P62344 whole entry, looked up): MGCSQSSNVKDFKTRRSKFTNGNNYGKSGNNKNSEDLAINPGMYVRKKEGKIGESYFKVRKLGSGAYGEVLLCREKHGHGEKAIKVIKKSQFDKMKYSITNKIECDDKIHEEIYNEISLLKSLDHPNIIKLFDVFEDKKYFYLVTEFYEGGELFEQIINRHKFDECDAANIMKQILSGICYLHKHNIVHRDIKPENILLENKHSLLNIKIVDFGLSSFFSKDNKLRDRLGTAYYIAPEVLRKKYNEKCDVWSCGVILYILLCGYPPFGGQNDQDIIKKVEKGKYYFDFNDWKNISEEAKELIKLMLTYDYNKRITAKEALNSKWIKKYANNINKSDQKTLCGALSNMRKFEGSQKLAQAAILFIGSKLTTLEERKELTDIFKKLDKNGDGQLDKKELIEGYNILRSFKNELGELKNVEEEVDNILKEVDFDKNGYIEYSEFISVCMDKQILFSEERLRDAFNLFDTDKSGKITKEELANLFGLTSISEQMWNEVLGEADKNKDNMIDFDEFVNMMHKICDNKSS
Structure (SMILES),growth inhibition [1],inhibition [2],inhibition [3] [%],growth inhibition [4],outcome [5],outcome [6],outcome [7],outcome [8]
Clc1cc(Nc2ccnc3ccc(Br)cc23)ccc1Oc1ccc2ccccc2c1Cl,93% (active),5%,-5,100% (active),inactive,inactive,inactive,inactive
CCOc1ccc(-c2n[nH]c(C(F)(F)F)c2-c2ccccc2OC)c(O)c1,12%,22%,-5,86% (active),inactive,inactive,inactive,inactive
Cc1nc(-c2ccc(-c3ccc(NC(=O)Nc4ccc(I)c(OCCN(C)C)c4)cc3)c(C)c2)no1,92% (active),47%,2,101% (active),inactive,inactive,inactive,inactive
CC(C)CC1c2[nH]c3ccccc3c2CCN1C(=O)CCc1ccccc1 (stereo not given),82% (active),-13%,-2,92% (active),inactive,inactive,inactive,inactive
CCCC(=O)Nc1ccc(OCCCCN(Cc2ccccc2C(F)(F)F)c2ccc(C(F)(F)F)c(C#N)c2)cc1,94% (active),6%,0,94% (active),inactive,inactive,inactive,inactive
COc1ccc(N2CCN(CCCCNC(=O)c3ccc(NC(=O)c4ccc(Cl)cc4)cc3)CC2)c(C)c1,51% (active),42%,0,100% (active),inactive,inactive,inactive,inactive
O=c1cc(NCC2(CNCc3cn(Cc4ccccc4)c4ccccc34)CCCCC2)[nH]c2ccccc12,56% (active),27%,1,100% (active),inactive,inactive,inactive,inactive
CCNc1cc(C(=O)N[C@@H](Cc2cccc(Cl)c2)[C@H](O)CNC(C)CCCC(C)C)cc(N2CCCCS2(=O)=O)c1 (stereo not given in full),78% (active),7%,-1,98% (active),inactive,inactive,inactive,inactive
O=C(Cn1c(CCc2cccc(F)c2F)nc(=O)c2ccccc21)N(CCN1CCCC1)Cc1ccc(-c2ccc(C(F)(F)F)cc2)cc1,37%,63% (active),-1,101% (active),inactive,inactive,inactive,inactive
Cc1cc(N[C@@H](CC(C)C)C(=O)NCc2cccc(F)c2)nc(Nc2ccccc2)n1,76% (active),-5%,2,100% (active),inactive,inactive,inactive,inactive
O=C(Nc1ccc(Br)cc1)N1CCC(n2c(-c3ccccc3)nc3cccnc32)CC1,86% (active),36%,0,90% (active),inactive,inactive,inactive,inactive
O=C(/C=C/c1ccc(Cl)c(Cl)c1)NCCCCCN1CCC(C(=O)Nc2ccc(Cl)cc2)CC1,-1%,42%,8,100% (active),inactive,inactive,inactive,inactive
c1cc(COc2ccc(C3=NCCN3)cc2)nc(COc2ccc(C3=NCCN3)cc2)c1,98% (active),8%,-2,100% (active),inactive,inactive,inactive,inactive
COc1ccc2nc(C)cc(N/N=C/C=C/c3ccccc3)c2c1,100% (active),27%,0,100% (active),inactive,inactive,inactive,inactive
N#Cc1cccc(CN2CCCN(Cc3cccc(C(=O)Nc4ccc(Cl)cc4)c3)CC2)c1,9%,46%,1,82% (active),inactive,inactive,inactive,inactive
COc1ccc(CNCc2ccc(-c3ccc(CNCCc4ccccc4)cn3)cc2)cn1,44%,16%,1,97% (active),inactive,inactive,inactive,inactive
Cc1onc(-c2c(Cl)cccc2Cl)c1C(=O)NC1=NC(C)(C)ON1c1ccccc1,36%,6%,1,97% (active),inactive,inactive,inactive,inactive
O=C(/C=C/c1ccc(Cl)c(Cl)c1)NCCCCCN1CCC(NC(=O)NC2CCCCC2)CC1,44%,22%,-1,96% (active),inactive,inactive,inactive,inactive
Cc1cc(NN=Cc2ccccc2[N+](=O)[O-])c2cccc(C)c2n1,100% (active),-6%,1,99% (active),inactive,inactive,inactive,inactive
Nc1cc(C=Cc2ccc([N+](=O)[O-])s2)nc2ccccc12,48%,89% (active),-7,98% (active),inactive,inactive,inactive,inactive
